Reference: PubChem BioAssay (NCI)
About 79,000 compounds went through this panel and 15% of them were active in at least one assay; those are over-represented in the sample as a whole. Values without a mark were called inactive. Activity calls are given as the source filed them. No stated cut-off is given here; in the data, active means growth inhibition above about 70%; inactive means the rest.

What was measured:
[1] = NCI Yeast Anticancer Drug Screen. Data for the rad50 strain (AID 155);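 further: 0% = growth of vehicle-only cultures of the same strain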; conditions: S. cerevisiae rad50 strain growth inhibition; at 50.0 µM; hits give high values
Procedure, shortened: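 Cells are treated with compound, grown, and their growth is then scored against vehicle-only cultures of the same repair-deficient yeast strain.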

[2] = NCI Yeast Anticancer Drug Screen. Data for the mec2-1 strain (AID 157); conditions: S. cerevisiae mec2-1 strain, at 50.0 µM, hits give high values
Procedure, shortened: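 Mutant yeast (mec2-1) grown with compound; growth inhibition relative to vehicle control reported.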

[3] = NCI Yeast Anticancer Drug Screen. Data for the sgs1 mgt1 strain (AID 161);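 further: 0% = growth of cultures given vehicle only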; conditions: S. cerevisiae sgs1 mgt1 strain, at 50.0 µM, hits give high values
Procedure, shortened: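 Percent growth inhibition was derived by comparing compound-exposed mutant yeast with vehicle-exposed cultures. The strain carries alterations in DNA damage repair.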

[4] = NCI Yeast Anticancer Drug Screen. Data for the cln2 rad14 strain (AID 165);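 further: 0% = growth equal to vehicle treated cultures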; conditions: S. cerevisiae cln2 rad14 strain, at 50.0 µM, hits give high values
Procedure, shortened: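 Readout is yeast growth inhibition versus vehicle-treated controls, using a strain with cln2 and rad14 alterations exposed to compound.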

[5] = NCI Yeast Anticancer Drug Screen. Data for the bub3 strain (AID 167); conditions: S. cerevisiae bub3 mutant strain, at 50.0 µM, hits give high values
Procedure, shortened: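 Part of a panel of yeast mutants defective in DNA damage repair or cell cycle regulation. Each strain is grown with compound, and inhibition is calculated relative to solvent-treated cultures.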

[6] = NCI Yeast Anticancer Drug Screen. Data for the mlh1 rad18 strain (AID 175); conditions: S. cerevisiae mlh1 rad18 strain growth inhibition; at 50.0 µM; hits give high values
Procedure, shortened: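 Genetically defined yeast (DNA repair-deficient) exposed to compounds; growth inhibition determined relative to vehicle.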

## CNCC(C(=O)C(CNC)c1ccccc1)c1ccccc1 (stereo not given)
[1]
  growth inhibition: -1.15%
[2]
  growth inhibition: -6.45%
[3]
  growth inhibition: 11.4%
[4]
  growth inhibition: 7.6%
[5]
  growth inhibition: 4%
[6]
  growth inhibition: 21.9%

## COC1=C(N)C(=O)c2nc(C)ccc2C1=O
[1]
  growth inhibition: 45.8%
[2]
  growth inhibition: 44.4%
[3]
  growth inhibition: 55.5%
[4]
  growth inhibition: -3.9%
[5]
  growth inhibition: 56.9%
[6]
  growth inhibition: 66.5%

## Ic1ccc(Nc2ncnc3sc4c(c23)CCCC4)cc1
[1]
  growth inhibition: 24.2%
[2]
  growth inhibition: -14%
[3]
  growth inhibition: -16.9%
[4]
  growth inhibition: 15.8%
[5]
  growth inhibition: 7.25%
[6]
  growth inhibition: -7.65%

## COc1cc(CNc2nc3c(N)cc(C(F)(F)F)cc3nc2-c2ccccc2)cc(OC)c1OC
[1]
  growth inhibition: 0.25%
[2]
  growth inhibition: -9.35%
[3]
  growth inhibition: 6.6%
[4]
  growth inhibition: 17.6%
[5]
  growth inhibition: -11.3%
[6]
  growth inhibition: -25.6%

## Cc1ccc(S(=O)(=O)OCC2OC(C)(C)OC2COS(=O)(=O)c2ccc(C)cc2)cc1 (stereo not given)
[1]
  growth inhibition: 25%
[2]
  growth inhibition: -5.65%
[3]
  growth inhibition: 6.7%
[4]
  growth inhibition: -38.6%
[5]
  growth inhibition: 6.2%
[6]
  growth inhibition: 10.3%

## [N-]=[N+]=Nc1ccnc2cc(C(F)(F)F)ccc12
[1]
  growth inhibition: -31.5%
[2]
  growth inhibition: 3.35%
[3]
  growth inhibition: -2.25%
[4]
  growth inhibition: -36.7%
[5]
  growth inhibition: 4.45%
[6]
  growth inhibition: 11.1%

## C=C1C(=O)O[C@H]2[C@H]1CC(=O)/C(C)=C/CC[C@@]1(C)O[C@@H]21
[1]
  growth inhibition: 32.7%
[2]
  growth inhibition: 21.4%
[3]
  growth inhibition: 32.8%
[4]
  growth inhibition: 21.4%
[5]
  growth inhibition: 25.6%
[6]
  growth inhibition: 7%

## Cn1c(=O)c2[nH]c(N/N=N/c3nncs3)nc2n(C)c1=O
[1]
  growth inhibition: -67.5%
[2]
  growth inhibition: -117%
[3]
  growth inhibition: -51.9%
[4]
  growth inhibition: -19.8%
[5]
  growth inhibition: -19.4%
[6]
  growth inhibition: -117%

## O=C(OCCCCNC1CCCCC1)c1ccc([N+](=O)[O-])cc1
[1]
  growth inhibition: 9.65%
[2]
  growth inhibition: 3%
[3]
  growth inhibition: -7.05%
[4]
  growth inhibition: -7.3%
[5]
  growth inhibition: -13.6%
[6]
  growth inhibition: 5.25%

## S=C(c1ccccc1)N1CCCCC1
[1]
  growth inhibition: 8%
[2]
  growth inhibition: -1.7%
[3]
  growth inhibition: 0.45%
[4]
  growth inhibition: -23.4%
[5]
  growth inhibition: 16.3%
[6]
  growth inhibition: 4.05%

## COC(=O)/C(C#N)=C1\CCC(O)N1C (stereo not given)
[1]
  growth inhibition: 11.9%
[2]
  growth inhibition: -10.8%
[3]
  growth inhibition: 5.8%
[4]
  growth inhibition: 6.2%
[5]
  growth inhibition: 3%
[6]
  growth inhibition: 9.6%

## CC(=O)OCN(C)C=O
[1]
  growth inhibition: 25.9%
[2]
  growth inhibition: 11.3%
[3]
  growth inhibition: 18.7%
[4]
  growth inhibition: 14.5%
[5]
  growth inhibition: 11.1%
[6]
  growth inhibition: 19.6%

## O=C(COc1cccc(Cl)c1)Nc1ccccc1
[1]
  growth inhibition: -2.9%
[2]
  growth inhibition: -31.9%
[3]
  growth inhibition: 7.85%
[4]
  growth inhibition: -17.1%
[5]
  growth inhibition: 39.7%
[6]
  growth inhibition: 2.05%

## CSc1ccc(OC(=O)Nc2cc(Cl)ccc2C)cc1
[1]
  growth inhibition: 4.35%
[2]
  growth inhibition: 14.8%
[3]
  growth inhibition: 25.9%
[4]
  growth inhibition: -0.6%
[5]
  growth inhibition: 38%
[6]
  growth inhibition: 5.75%

## CC(=O)Nc1ccc(C=O)cc1[N+](=O)[O-]
[1]
  growth inhibition: 14.2%
[2]
  growth inhibition: 33.3%
[3]
  growth inhibition: 4.05%
[4]
  growth inhibition: -12.8%
[5]
  growth inhibition: -0.6%
[6]
  growth inhibition: 13.4%

## O=C(c1ccc2c(c1)OCO2)C(O)c1ccc(Cl)cc1 (stereo not given)
[1]
  growth inhibition: 2.85%
[2]
  growth inhibition: 3.9%
[3]
  growth inhibition: 1.85%
[4]
  growth inhibition: -16.1%
[5]
  growth inhibition: -4.75%
[6]
  growth inhibition: 5%

## COc1cc2c3c(c1)[nH]c(=S)n3C(=O)C(C)S2 (stereo not given)
[1]
  growth inhibition: -15.9%
[2]
  growth inhibition: -34.6%
[3]
  growth inhibition: -4.9%
[4]
  growth inhibition: -6%
[5]
  growth inhibition: -3.85%
[6]
  growth inhibition: -25.6%

## O=C1CSC(c2cccc(Cl)c2)N1CCN1C(=O)CSC1c1cccc(Cl)c1 (stereo not given)
[1]
  growth inhibition: -14.6%
[2]
  growth inhibition: 9%
[3]
  growth inhibition: -2.55%
[4]
  growth inhibition: -20.8%
[5]
  growth inhibition: 2.75%
[6]
  growth inhibition: -6.6%

## O=c1c(CN(CCO)CCO)c(-c2ccccc2)sc2ccccc12
[1]
  growth inhibition: -3.45%
[2]
  growth inhibition: -24.6%
[3]
  growth inhibition: -28.1%
[4]
  growth inhibition: 13.1%
[5]
  growth inhibition: -13.8%
[6]
  growth inhibition: 14.7%

## CC1SC2(C(=O)Nc3ccccc32)N(c2ccc(O)cc2)C1=O (stereo not given)
[1]
  growth inhibition: 6.25%
[2]
  growth inhibition: -2.75%
[3]
  growth inhibition: 9.45%
[4]
  growth inhibition: 2%
[5]
  growth inhibition: 7.9%
[6]
  growth inhibition: 14.8%

## O=C(C/C(=N\NC(=O)C[n+]1ccccc1)C(=O)Nc1nc2ccc([N+](=O)[O-])cc2s1)CC(c1ccccc1)c1c(O)c2ccccc2oc1=O (stereo not given)
[1]
  growth inhibition: 3.65%
[2]
  growth inhibition: -15%
[3]
  growth inhibition: -17.2%
[4]
  growth inhibition: 1.6%
[5]
  growth inhibition: 7.3%
[6]
  growth inhibition: -4.85%

## COc1ccc(/C(C)=N/NC(N)=S)cc1OC
[1]
  growth inhibition: 6.65%
[2]
  growth inhibition: -17.9%
[3]
  growth inhibition: 2.45%
[4]
  growth inhibition: 16%
[5]
  growth inhibition: -13.3%
[6]
  growth inhibition: 3.45%

## CCC(=O)C(C)C(=O)C(=O)NCCNC(=O)C(=O)C(C)C(=O)CC (stereo not given)
[1]
  growth inhibition: 19.9%
[2]
  growth inhibition: -1.3%
[3]
  growth inhibition: 2.75%
[4]
  growth inhibition: -16.6%
[5]
  growth inhibition: -8.5%
[6]
  growth inhibition: -25.6%

## Nc1ccc(S(=O)(=O)c2ccc(Nc3ccnc4cc(Cl)ccc34)cc2)cc1
[1]
  growth inhibition: 23.1%
[2]
  growth inhibition: 13.6%
[3]
  growth inhibition: 5.05%
[4]
  growth inhibition: 7.55%
[5]
  growth inhibition: 1.6%
[6]
  growth inhibition: 12.8%

## Cc1cn(C2CC(OC(=O)C(Cc3ccccc3)NC(=O)OCc3ccccc3)C(COC(=O)C(Cc3ccccc3)NC(=O)OCc3ccccc3)O2)c(=O)[nH]c1=O (stereo not given)
[1]
  growth inhibition: -14.9%
[2]
  growth inhibition: -3.65%
[3]
  growth inhibition: -13.3%
[4]
  growth inhibition: -26.7%
[5]
  growth inhibition: -12.9%
[6]
  growth inhibition: 14.3%

## O=C(CC(=O)c1cccc([N+](=O)[O-])c1)C(=O)Nc1ccccc1
[1]
  growth inhibition: -30.5%
[2]
  growth inhibition: -28.8%
[3]
  growth inhibition: 14.7%
[4]
  growth inhibition: 11.1%
[5]
  growth inhibition: -8.05%
[6]
  growth inhibition: -5.55%

## Cc1ccc(S(=O)(=O)N2CCCC(=O)c3ccccc32)cc1
[1]
  growth inhibition: -12.4%
[2]
  growth inhibition: 14.4%
[3]
  growth inhibition: -12.9%
[4]
  growth inhibition: 9.35%
[5]
  growth inhibition: 12.1%
[6]
  growth inhibition: 11.3%

## CN1Cc2ccccc2C1
[1]
  growth inhibition: 0.75%
[2]
  growth inhibition: -3.5%
[3]
  growth inhibition: 1.7%
[4]
  growth inhibition: 10.4%
[5]
  growth inhibition: 17.4%
[6]
  growth inhibition: 5.55%

## Cc1cc2cc3oc(C)cc3cc2o1
[1]
  growth inhibition: 6.3%
[2]
  growth inhibition: -6.45%
[3]
  growth inhibition: -7.8%
[4]
  growth inhibition: -45.6%
[5]
  growth inhibition: -0.8%
[6]
  growth inhibition: 3.25%

## N#CC(=C1c2ccccc2-c2ccccc21)c1ccccc1
[1]
  growth inhibition: -14.2%
[2]
  growth inhibition: 7.1%
[3]
  growth inhibition: -2.35%
[4]
  growth inhibition: -2.65%
[5]
  growth inhibition: 2.75%
[6]
  growth inhibition: -20.5%

## Clc1ccc(CSC2=NCCN2)cc1Cl
[1]
  growth inhibition: -17%
[2]
  growth inhibition: -26.4%
[3]
  growth inhibition: -21.9%
[4]
  growth inhibition: -24.4%
[5]
  growth inhibition: -14%
[6]
  growth inhibition: 12.8%

## CC(=O)NC1(C#N)c2ccccc2-c2ccccc21
[1]
  growth inhibition: 18.6%
[2]
  growth inhibition: 4.2%
[3]
  growth inhibition: 18.9%
[4]
  growth inhibition: 9.3%
[5]
  growth inhibition: 5.25%
[6]
  growth inhibition: 4.55%

## O=C(CC12C3C4C1C1C2C3C41CC(=O)NO)NO (stereo not given)
[1]
  growth inhibition: -28.8%
[2]
  growth inhibition: -28.1%
[3]
  growth inhibition: -29.2%
[4]
  growth inhibition: 11.9%
[5]
  growth inhibition: -19.9%
[6]
  growth inhibition: -10.9%

## Cn1cnc2cc(NCCO)c([N+](=O)[O-])cc2c1=O
[1]
  growth inhibition: 11.1%
[2]
  growth inhibition: 18.9%
[3]
  growth inhibition: 4.5%
[4]
  growth inhibition: 11.4%
[5]
  growth inhibition: 24.4%
[6]
  growth inhibition: 24.3%

## OCC(O)C(O)C(O)C(O)/C=N\Nc1ccccc1 (stereo not given)
[1]
  growth inhibition: 43.3%
[2]
  growth inhibition: 67%
[3]
  growth inhibition: 62.8%
[4]
  growth inhibition: 34.1%
[5]
  growth inhibition: 81% (active)
[6]
  growth inhibition: 89.1% (active)

## CC(C(=O)O)C(Nc1ncnc2c1ncn2C1OC(CO)C(O)C1O)C(=O)O (stereo not given)
[1]
  growth inhibition: -8.4%
[2]
  growth inhibition: -12.2%
[3]
  growth inhibition: -27.6%
[4]
  growth inhibition: -2.1%
[5]
  growth inhibition: 3.5%
[6]
  growth inhibition: -26.4%

## COc1ccc2c(c1)C(=O)C1(C2)[C@H](c2ccccc2)C2C(=O)c3cc(OC)ccc3C2[C@H]1c1ccccc1 (stereo not given in full)
[1]
  growth inhibition: -20.4%
[2]
  growth inhibition: -3%
[3]
  growth inhibition: 11.9%
[4]
  growth inhibition: -5.2%
[5]
  growth inhibition: 21.1%
[6]
  growth inhibition: 9.3%

## CC(=O)NC(CCCNC(=O)N(C)N=O)C(=O)NCc1ccccc1 (stereo not given)
[1]
  growth inhibition: -35%
[2]
  growth inhibition: -26.9%
[3]
  growth inhibition: -15.6%
[4]
  growth inhibition: 6.9%
[5]
  growth inhibition: -21.2%
[6]
  growth inhibition: -13.3%

## COC1=CC(O)(CC(N)=O)c2ccccc2C1=O (stereo not given)
[1]
  growth inhibition: -5.3%
[2]
  growth inhibition: -8.65%
[3]
  growth inhibition: 10.6%
[4]
  growth inhibition: -11.4%
[5]
  growth inhibition: -23.9%
[6]
  growth inhibition: 4.85%

## Nc1ncnc(N)c1NC(=O)c1ccc(SCc2ccccc2)cc1
[1]
  growth inhibition: -7.15%
[2]
  growth inhibition: 20.9%
[3]
  growth inhibition: 27.5%
[4]
  growth inhibition: -21.2%
[5]
  growth inhibition: 22.5%
[6]
  growth inhibition: 22.2%
